The text below walks through data of PubChem BioAssay (Tox21).

“And” between values parts separate entries of the source, which are not always exact repeats. Identical values can stand only once. Records with an inconclusive call do not appear. A structure can be active in one record and inactive in another. The source made the active and inactive calls. Unless noted, calls follow the shape of the dose curve; as a rule, active = well fitted curve in the direction sought with a large enough effect in the repeat runs; inconclusive = weak or mixed curves; inactive = no such curve, though single readings can be large; an effect the other way counts as inactive or inconclusive.

Test [1] is described as follows: qHTS assay to test for compound auto fluorescence at 535 nm (green) in HEK293 cells (AID 720680). In general terms: Quantitative high-throughput screening tests each substance at several concentrations.
A short description of test [2]: qHTS assay to test for compound auto fluorescence at 460 nm (blue) in HEK293 cell free culture (AID 720681). Put shortly:
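Blue fluorescence (Ex 405/Em 460 nm, triamterene-equivalent) was read immediately after pin transfer of compound or DMSO into medium (DMEM, 10% FBS) without cells.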

Test [3] is described as follows: qHTS assay to test for compound auto fluorescence at 535 nm (green) in HEK293 cell free culture (AID 720682). The gist of the method: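 No cells present: wells hold DMEM supplemented with 10% FBS, into which compound or vehicle is pinned. Green emission is then recorded (485 nm excitation, 535 nm emission) and scaled to fluorescein.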
A short description of test [4]: qHTS assay to test for compound auto fluorescence at 590 nm (red) in HEK293 cell free culture (AID 720683). Put shortly:
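Red-channel autofluorescence of compounds in culture medium (DMEM, 10% FBS), no cells, measured at 540/590 nm. Rose Bengal sodium is the reference fluorophore for equivalence.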

Test [5] can be described thus: qHTS assay to test for compound auto fluorescence at 590 nm (red) in HepG2 cell free culture (AID 720684). Put shortly: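 Steps: dispense MEM/10% FBS medium, no cells; pin compound or DMSO vehicle; read red channel, Ex/Em 540/590 nm. Output given as Rose Bengal sodium equivalents.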
Test [6] can be described thus: qHTS assay to test for compound auto fluorescence at 460 nm (blue) in HepG2 cell free culture (AID 720685). The gist of the method:
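Compound (23 nL) or DMSO pinned into cell-free MEM with 10% FBS; blue fluorescence read at 405/460 nm excitation/emission, expressed as auto-fluorescence equivalency to triamterene.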

A short description of test [7]: qHTS assay to test for compound auto fluorescence at 535 nm (green) in HepG2 cell free culture (AID 720686).
A short description of test [8]: qHTS assay to test for compound auto fluorescence at 460 nm (blue) in HepG2 cells (AID 720687). The gist of the method:
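Blue-channel autofluorescence (Ex/Em 405/460 nm, triamterene-equivalent) was measured after 1 hr compound exposure at 37 C, 5% CO2. Cells were HepG2, plated overnight at 37 C in MEM plus 10% FBS.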

For test [9], the target named is Glucocorticoid receptor (Homo sapiens) (UniProt P04150). As to the kind of experiment: qHTS assay to identify small molecule agonists of the glucocorticoid receptor (GR) signaling pathway (AID 720691; active = well fitted activation curve with a large enough effect in the signal ratio in the repeat runs, not every such curve was filed as active; the % refers to the signal ratio). Put shortly:
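qHTS in GR-bla HeLa cells: 4 h settling at 37 C/5% CO2, 18 h compound incubation at 37 C, 2 h LiveBLAzer B/G FRET substrate at room temperature, fluorescence intensity measured.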

Test [10] can be described thus: qHTS assay to identify small molecule antagonists of the glucocorticoid receptor (GR) signaling pathway - cell viability counter screen (AID 720693). Also: nearly all actives have a fitted effect of over 55% in size. Also: potency is read from the fitted curve at half-maximal effect.
Test [11] can be described thus: qHTS assay to identify small molecule antagonists of the androgen receptor (AR) signaling pathway - cell viability counter screen (AID 743033; also: nearly all actives have a fitted effect of over 45% in size).
A short description of test [12]: qHTS assay to identify small molecule antagonists of the androgen receptor (AR) signaling pathway using the MDA cell line - cell viability counter screen (AID 743041; also: nearly all actives have a fitted effect of over 45% in size; also: potency is read from the fitted curve at half-maximal effect). The gist of the method:
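Cells were plated at 3,000 per well and left 5 h. Compounds in DMSO were then pinned in, followed by R1881. After 16 h at 37C, CellTiter-Fluor fluorescence gave viability.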

Test [13] addresses Glucocorticoid receptor (Homo sapiens) (UniProt P04150). As to the kind of experiment: qHTS assay to identify small molecule antagonists of the glucocorticoid receptor (GR) signaling pathway (AID 720692; active = well fitted inhibition curve with a large enough effect in the signal ratio in the repeat runs, not every such curve was filed as active; the % refers to the signal ratio). The gist of the method: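 Inhibition of glucocorticoid signalling is measured in HeLa cells with a GRE-controlled beta-lactamase reporter; cells are co-treated with compound and 5 nM dexamethasone (final) for 18 h before FRET substrate readout.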

A short description of test [14]: qHTS assay for identifying genotoxic compounds that show differential cytotoxicity against isogenic chicken DT40 cell lines with known DNA damage response pathways - Rev3 mutant cell line (AID 743014). Also: nearly all actives have a fitted effect of over 55% in size. Also: potency is read from the fitted curve at half-maximal effect.
Test [15] is described as follows: qHTS assay for identifying genotoxic compounds that show differential cytotoxicity against isogenic chicken DT40 cell lines with known DNA damage response pathways - Rad54/Ku70 mutant cell line (AID 743015). Also: nearly all actives have a fitted effect of over 60% in size. Also: potency is read from the fitted curve at half-maximal effect.
The nature of test [16]: qHTS assay to identify small molecule antagonists of the thyroid receptor (TR) signaling pathway - cell viability counter screen (AID 743064). Also: nearly all actives have a fitted effect of over 50% in size. Also: potency is read from the fitted curve at half-maximal effect. Put shortly: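 Rat GH3 pituitary tumor cells stably expressing two TR response elements driving luciferase were plated, rested 4 h, then dosed with library compounds and T3 (1 nM final). After 23.5 h at 37 °C, CellTiter-Fluor was added for 30 min and fluorescence recorded.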

Test [17] can be described thus: qHTS assay for identifying genotoxic compounds that show differential cytotoxicity against isogenic chicken DT40 cell lines with known DNA damage response pathways - wild type cell line (AID 743012). Also: nearly all actives have a fitted effect of over 60% in size. Put shortly: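 First, wild type DT40 cells were plated at 300 per well and equilibrated about 0.5 h at 37 C/5% CO2. Next, compounds in DMSO were added and exposure lasted 40 h. Finally, CellTiter-Glo was added for 30 min at room temperature and luminescence recorded.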

Test [18] concerns the target Androgen receptor (Homo sapiens) (UniProt P10275). As to the kind of experiment: qHTS assay to identify small molecule antagonists of the androgen receptor (AR) signaling pathway (AID 743035; active = well fitted inhibition curve with a large enough effect in the signal ratio in the repeat runs, not every such curve was filed as active; the % refers to the signal ratio). Put shortly:
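Beta-lactamase FRET read (2 h RT incubation with LiveBLAzer B/G) following 16 h of compound plus R1881 treatment of AR-UAS-bla HEK293 cells, which had been pre-incubated 4 h at 37C.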

Test [19] has the same target. As to the kind of experiment: qHTS assay to identify small molecule agonists of the androgen receptor (AR) signaling pathway (AID 743036; active = well fitted activation curve with a large enough effect in the signal ratio in the repeat runs, with a control signal flat, not every such curve was filed as active; the % refers to the signal ratio). The gist of the method:
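Quantitative HTS of the Tox21 10K library in HEK293 cells bearing a stably integrated UAS-controlled beta-lactamase reporter. Compound exposure lasted 16 h at 37C. Reporter activity was detected by FRET substrate fluorescence after 2 h at room temperature.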

Test [20] has the same target. Description: qHTS assay to identify small molecule antagonists of the androgen receptor (AR) signaling pathway using the MDA cell line (AID 743042; also: nearly all actives have a fitted effect of over 55% in size). Put shortly: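 Antagonist mode: compounds plus R1881 agonist added to MDA-kb2 AR-luc cells, incubated 16 h at 37C. Luciferase reporter luminescence quantified, with multiplexed CellTiter-Fluor readout for cell viability.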

Androgen receptor (Homo sapiens), sequence (P10275 whole entry, looked up): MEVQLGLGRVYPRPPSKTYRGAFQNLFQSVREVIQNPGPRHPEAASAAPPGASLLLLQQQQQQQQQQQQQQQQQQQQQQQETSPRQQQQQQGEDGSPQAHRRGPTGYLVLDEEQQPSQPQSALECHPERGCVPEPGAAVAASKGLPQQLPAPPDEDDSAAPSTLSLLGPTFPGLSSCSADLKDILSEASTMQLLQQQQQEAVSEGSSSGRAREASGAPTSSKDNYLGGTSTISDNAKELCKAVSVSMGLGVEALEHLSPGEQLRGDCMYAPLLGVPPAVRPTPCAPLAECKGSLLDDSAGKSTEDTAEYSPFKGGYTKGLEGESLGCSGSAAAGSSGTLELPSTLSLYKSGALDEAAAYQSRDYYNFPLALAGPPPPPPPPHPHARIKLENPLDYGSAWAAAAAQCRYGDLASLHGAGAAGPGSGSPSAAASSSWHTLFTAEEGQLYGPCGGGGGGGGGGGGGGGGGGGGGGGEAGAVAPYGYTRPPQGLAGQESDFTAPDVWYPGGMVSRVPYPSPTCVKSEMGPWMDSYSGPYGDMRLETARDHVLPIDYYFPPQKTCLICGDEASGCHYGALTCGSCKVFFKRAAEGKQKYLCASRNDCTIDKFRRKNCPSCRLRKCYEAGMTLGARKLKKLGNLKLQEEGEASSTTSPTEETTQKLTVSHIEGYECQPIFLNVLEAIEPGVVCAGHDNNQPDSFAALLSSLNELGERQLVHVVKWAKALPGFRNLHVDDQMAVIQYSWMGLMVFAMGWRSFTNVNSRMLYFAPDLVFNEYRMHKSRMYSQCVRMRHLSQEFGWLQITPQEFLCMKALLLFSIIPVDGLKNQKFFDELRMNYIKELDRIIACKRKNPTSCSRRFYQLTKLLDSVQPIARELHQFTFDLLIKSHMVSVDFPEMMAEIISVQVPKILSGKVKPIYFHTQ
Glucocorticoid receptor (Homo sapiens), sequence (P04150 whole entry, looked up): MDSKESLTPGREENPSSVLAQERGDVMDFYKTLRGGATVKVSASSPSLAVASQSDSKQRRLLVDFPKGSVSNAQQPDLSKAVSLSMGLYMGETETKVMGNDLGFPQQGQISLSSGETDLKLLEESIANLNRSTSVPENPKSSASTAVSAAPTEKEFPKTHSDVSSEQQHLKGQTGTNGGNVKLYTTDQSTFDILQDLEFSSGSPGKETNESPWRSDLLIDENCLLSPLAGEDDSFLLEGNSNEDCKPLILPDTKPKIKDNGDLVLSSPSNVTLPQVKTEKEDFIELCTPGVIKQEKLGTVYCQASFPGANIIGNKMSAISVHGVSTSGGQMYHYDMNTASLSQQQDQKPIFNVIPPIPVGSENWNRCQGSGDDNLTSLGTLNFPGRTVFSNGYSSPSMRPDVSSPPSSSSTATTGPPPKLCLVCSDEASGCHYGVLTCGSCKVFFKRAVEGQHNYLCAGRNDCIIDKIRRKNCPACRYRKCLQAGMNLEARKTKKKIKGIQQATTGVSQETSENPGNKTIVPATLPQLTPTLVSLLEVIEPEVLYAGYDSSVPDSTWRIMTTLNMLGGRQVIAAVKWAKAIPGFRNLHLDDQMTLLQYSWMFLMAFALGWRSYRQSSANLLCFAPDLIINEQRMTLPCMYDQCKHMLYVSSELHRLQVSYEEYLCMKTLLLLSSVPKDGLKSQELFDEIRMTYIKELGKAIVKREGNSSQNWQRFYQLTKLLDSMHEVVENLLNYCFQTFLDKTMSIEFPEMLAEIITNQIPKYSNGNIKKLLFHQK

In the case of `NC(=O)n1c(O)c(C(=O)c2cccs2)c2cc(Cl)ccc21`, the Potency result in test [1], in test [2], in test [3], in test [4], in test [5] and in test [6] was “inactive” in each case. Moreover, the Potency result in test [7], in test [8], in test [9], in test [10], in test [11] and in [12] was “inactive” throughout.
Take `Cc1c(C(=O)O)c(O)cc2c1C(=O)c1c(O)c([C@@H]3O[C@H](CO)[C@@H](O)[C@H](O)[C@H]3O)c(O)c(O)c1C2=O`: the Potency entry in [1], in test [2], in [3], in [4], in test [5] and in test [6] was “inactive” in each case. Besides, the Potency result in test [7], in test [8], in test [9], in [13], in test [10] and in [11] was “inactive” in each case. Also, the Potency entry is “inactive and 59.6 µM (active) and 54.5 µM (active)” in test [14]; 53.1 µM (active) and 48.6 µM (active) in test [15]; 59.6 µM (active) and 27.3 µM (active) in [12]; 13.3 µM (active) and 59.6 µM (active) and 61.1 µM (active) in [16].
`C=C(C)C(=O)OCC(C)O` (configuration not stated): the Potency result in test [1], in test [2], in test [3], in test [4], in test [5] and in [6] was “inactive” throughout. Further, the Potency result in test [7], in test [8], in test [9], in [13], in test [10] and in test [17] was “inactive” in each case. For the same molecule, the Potency entry in test [14], in test [15], in test [11], in test [12] and in [16] was “inactive” each time.
With `CN(C)CCOC(c1ccccc1)c1ccccc1`, the Potency entry in test [1], in test [2], in [3], in [4], in test [5] and in test [6] was “inactive” in each case. Moreover, the Potency entry in test [7], in test [8], in test [9], in test [13], in [10] and in test [11] was “inactive” throughout. The Potency entry in test [18] and in [12] was “inactive” each time. Besides, the result in test [19] was inactive. In addition, the Potency in [16] was 26.6 µM (active) and 19.4 µM (active).
Regarding `CC(=O)Nc1c(I)c(NC(C)=O)c(I)c(C(=O)O)c1I`, the Potency result in test [1], in test [2], in test [3], in [4], in test [5] and in [6] was “inactive” throughout. Further, the Potency entry in [7], in [8], in [9], in test [13], in test [10] and in test [14] was “inactive” throughout. Moreover, the Potency result in [15], in test [11], in test [12] and in test [16] was “inactive” each time.
For `Nc1ccc(S(N)(=O)=O)cc1`, the Potency result in [1], in [2], in [3], in test [4], in [5] and in test [6] was “inactive” in each case. Moreover, the Potency result in test [7], in [8], in test [9], in test [13], in [10] and in test [17] was “inactive” each time. Besides, the Potency entry in [11], in test [12] and in test [16] was “inactive” throughout. For the same molecule, the Potency in [14] was 68.9 µM (active) and inactive; in test [15], “inactive and 61.4 µM (active)”.
`Cc1ncc([N+](=O)[O-])n1C`: the Potency entry in test [1], in test [2], in test [3], in [4], in test [5] and in test [6] was “inactive” each time. Also, the Potency entry in test [7], in test [8], in test [9], in [13], in test [10] and in test [17] was “inactive” each time. The Potency result in test [14], in [15], in test [11], in [12] and in test [16] was “inactive” each time.
As to `NS(=O)(=O)O`, the Potency result in test [1], in [2], in test [3], in [4], in [5] and in test [6] was “inactive” throughout. Also, the Potency entry in test [7], in [8], in test [9], in [13], in test [10] and in test [17] was “inactive” in each case. For the same molecule, the Potency result in test [14], in [15], in test [11], in test [12] and in [16] was “inactive” throughout.
As for `O=C1c2c(O)cccc2Cc2cccc(O)c21`, the Potency entry in test [1], in test [2], in [3], in test [4], in [5] and in test [6] was “inactive” throughout. For the same molecule, the Potency entry in test [7], in test [8], in [9], in test [13], in test [10] and in test [17] was “inactive” in each case. For the same molecule, the Potency result in test [14], in test [15], in test [11], in test [12] and in [16] was “inactive” each time.
For the molecule `CN(C)C(=O)Nc1ccc(Cl)c(Cl)c1`, the Potency result in [1], in test [2], in test [3], in [4], in [5] and in [6] was “inactive” throughout. The Potency entry in test [7], in test [8], in test [9], in [13], in test [10] and in test [17] was “inactive” in each case. Moreover, the Potency entry in test [15], in [11], in test [18], in [12], in [20] and in test [16] was “inactive” each time. The Potency result in [14] is “inactive and 54.5 µM (active)”. The molecule was called inactive in [19].
As to `O=c1[nH]cnc2c1ncn2[C@H]1CC[C@@H](CO)O1`, the Potency result in test [1], in test [2], in test [3], in test [4], in test [5] and in [6] was “inactive” in each case. For the same molecule, the Potency entry in [7], in [8], in [9], in test [13], in test [10] and in [11] was “inactive” in each case. In addition, the Potency entry in test [12] and in [16] was “inactive” in each case. The Potency result in test [15] is “inactive and 61.1 µM (active)”.
On to `C=C1CC[C@H](O)C/C1=C\C=C1/CCC[C@]2(C)[C@@H]([C@H](C)CCCC(C)C)CC[C@@H]12`, for which the Potency entry in [1], in test [2], in [3], in test [4], in [5] and in test [6] was “inactive” in each case. The Potency entry in test [7], in test [8], in [9], in test [11] and in test [12] was “inactive” throughout. Moreover, the Potency in test [10] was 54.4 µM (active); in test [14] it was 26.6 µM (active) and 24.1 µM (active); in test [15], 13.3 µM (active) and 15.2 µM (active); in [16], 26.6 µM (active) and 48.1 µM (active).
As to `Cc1cccc(C)c1`, the Potency result in test [1], in test [2], in [3], in [4], in test [5] and in test [6] was “inactive” each time. The Potency entry in test [7], in test [8], in test [9], in [13], in [10] and in [17] was “inactive” throughout. Further, the Potency result in test [14], in test [15], in test [11], in [12] and in test [16] was “inactive” in each case.
Take `CC(C)NCC(O)c1ccc(O)c(O)c1` (configuration not stated): the Potency result in [1], in test [2], in test [3], in test [4], in test [5] and in test [6] was “inactive” each time. Further, the Potency result in [7], in test [8], in test [9], in test [13], in test [10] and in test [11] was “inactive” in each case. For the same molecule, the Potency entry in [12] and in test [16] was “inactive” throughout. In addition, the Potency in test [14] was 61.1 µM (active).
